Data reported in publication PMC7862700, “An all-to-all approach to the identification of sequence-specific readers for epigenetic DNA modifications on cytosine”.

Legend:
Experiment in all cases: DAPPL (digital affinity profiling via proximity ligation, sequencing); 10 mM Tris-HCl pH 7.5, 50 mM NaCl, 1 mM DTT, 4% glycerol, room temperature, 30 min; GST-TFs on glutathione beads, 16-mer random dsDNA library, 0.1% formaldehyde crosslink after washing; high values mean tight binding
FLI1 = target: T1, FLI1 (Homo sapiens, UniProt Q01543 1-452); conditions: protein: recombinant; tags: N-terminal GST; dsDNA, one strand shown
T1 sequence: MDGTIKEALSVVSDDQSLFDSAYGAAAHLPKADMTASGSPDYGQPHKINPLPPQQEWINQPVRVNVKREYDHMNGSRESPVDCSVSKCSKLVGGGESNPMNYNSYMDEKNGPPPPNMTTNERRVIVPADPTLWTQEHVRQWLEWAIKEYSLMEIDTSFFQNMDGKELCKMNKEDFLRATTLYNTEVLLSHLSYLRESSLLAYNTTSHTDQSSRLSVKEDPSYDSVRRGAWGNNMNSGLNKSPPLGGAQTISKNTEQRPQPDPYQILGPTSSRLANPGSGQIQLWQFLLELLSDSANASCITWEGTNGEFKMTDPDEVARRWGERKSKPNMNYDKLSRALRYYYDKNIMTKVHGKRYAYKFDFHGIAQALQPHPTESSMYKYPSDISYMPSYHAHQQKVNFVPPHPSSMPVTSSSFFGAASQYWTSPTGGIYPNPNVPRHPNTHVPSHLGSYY
How it was run: (§1)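 Binding signal is defined as a hexamer's read frequency for one factor over its frequency for the tag-only sample. To obtain reads, GST-fused human transcription factors were expressed in yeast, captured on glutathione beads, barcoded with DNA and pooled with that sample. Pools met 200 nmole of a 16-mer random double-stranded DNA library in Tris/NaCl/DTT/glycerol buffer for 30 min at room temperature before washing, 0.1% formaldehyde crosslinking, proximity ligation (BsaI/T4 ligase, 1 h, 37 °C), PCR and Illumina NextSeq500 sequencing.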

ELK1 = target: T2, ELK1 (Homo sapiens, UniProt P19419 1-428); conditions: protein: recombinant; tags: N-terminal GST; dsDNA, one strand shown
T2 sequence: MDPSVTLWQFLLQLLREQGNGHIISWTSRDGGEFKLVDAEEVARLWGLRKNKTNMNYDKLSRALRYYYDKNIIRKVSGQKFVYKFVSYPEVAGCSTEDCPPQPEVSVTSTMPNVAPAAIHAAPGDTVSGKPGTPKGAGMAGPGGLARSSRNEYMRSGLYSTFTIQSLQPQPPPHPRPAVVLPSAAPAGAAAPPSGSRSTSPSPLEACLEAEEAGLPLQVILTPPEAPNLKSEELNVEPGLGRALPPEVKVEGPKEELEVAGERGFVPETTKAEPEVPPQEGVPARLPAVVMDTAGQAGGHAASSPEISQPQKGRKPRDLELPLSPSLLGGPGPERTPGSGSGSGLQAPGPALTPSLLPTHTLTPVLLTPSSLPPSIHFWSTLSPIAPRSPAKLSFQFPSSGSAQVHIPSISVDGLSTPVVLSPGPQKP
How it was run: as §1

ERG = target: T3, ERG (Homo sapiens, UniProt P11308 1-479); conditions: protein: recombinant; tags: N-terminal GST; dsDNA, one strand shown
T3 sequence: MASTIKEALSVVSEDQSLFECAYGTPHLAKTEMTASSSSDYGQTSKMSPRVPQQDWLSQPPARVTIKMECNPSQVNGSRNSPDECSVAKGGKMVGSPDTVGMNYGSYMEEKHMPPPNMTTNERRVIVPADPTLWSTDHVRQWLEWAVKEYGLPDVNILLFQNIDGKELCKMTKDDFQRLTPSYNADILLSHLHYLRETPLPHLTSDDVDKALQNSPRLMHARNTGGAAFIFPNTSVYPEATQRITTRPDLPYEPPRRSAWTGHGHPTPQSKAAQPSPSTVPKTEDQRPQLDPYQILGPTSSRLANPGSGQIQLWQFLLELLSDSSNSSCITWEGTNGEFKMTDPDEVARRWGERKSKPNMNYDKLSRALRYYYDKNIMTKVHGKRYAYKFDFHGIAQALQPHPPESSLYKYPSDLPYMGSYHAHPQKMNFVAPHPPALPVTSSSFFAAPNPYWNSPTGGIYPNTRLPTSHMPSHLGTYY
How it was run: as §1

EHF = target: T4, EHF (Homo sapiens, UniProt Q9NZC4 1-300); conditions: protein: recombinant; tags: N-terminal GST; dsDNA, one strand shown
T4 sequence: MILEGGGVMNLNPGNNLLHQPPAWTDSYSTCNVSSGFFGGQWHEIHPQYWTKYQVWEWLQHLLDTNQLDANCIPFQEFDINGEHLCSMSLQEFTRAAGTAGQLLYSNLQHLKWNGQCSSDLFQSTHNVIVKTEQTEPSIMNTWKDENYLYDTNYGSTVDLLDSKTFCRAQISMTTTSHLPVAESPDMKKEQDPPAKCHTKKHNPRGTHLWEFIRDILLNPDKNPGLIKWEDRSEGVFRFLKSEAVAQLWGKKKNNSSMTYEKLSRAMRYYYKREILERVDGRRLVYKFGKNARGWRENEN
How it was run: as §1

SPI1 = SPI1 (Homo sapiens, UniProt P17947 1-270); conditions: protein: recombinant; tags: N-terminal GST; dsDNA, one strand shown
How it was run: as §1

ELK3 = target: T5, ELK3 (Homo sapiens, UniProt P41970 1-407); conditions: protein: recombinant; tags: N-terminal GST; dsDNA, one strand shown
T5 sequence: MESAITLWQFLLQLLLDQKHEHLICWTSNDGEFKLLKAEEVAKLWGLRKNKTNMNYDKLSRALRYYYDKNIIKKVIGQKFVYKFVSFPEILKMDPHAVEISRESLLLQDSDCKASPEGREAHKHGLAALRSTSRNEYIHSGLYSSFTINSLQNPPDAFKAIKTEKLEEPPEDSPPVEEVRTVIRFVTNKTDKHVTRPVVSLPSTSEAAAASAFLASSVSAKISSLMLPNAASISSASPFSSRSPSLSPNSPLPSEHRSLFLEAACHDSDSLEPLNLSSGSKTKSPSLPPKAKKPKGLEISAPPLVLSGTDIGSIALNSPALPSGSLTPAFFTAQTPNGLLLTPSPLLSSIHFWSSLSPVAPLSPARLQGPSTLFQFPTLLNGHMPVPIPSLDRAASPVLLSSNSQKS
How it was run: as §1

FEV = target: T6, FEV (Homo sapiens, UniProt Q99581 1-238); conditions: protein: recombinant; tags: N-terminal GST; dsDNA, one strand shown
T6 sequence: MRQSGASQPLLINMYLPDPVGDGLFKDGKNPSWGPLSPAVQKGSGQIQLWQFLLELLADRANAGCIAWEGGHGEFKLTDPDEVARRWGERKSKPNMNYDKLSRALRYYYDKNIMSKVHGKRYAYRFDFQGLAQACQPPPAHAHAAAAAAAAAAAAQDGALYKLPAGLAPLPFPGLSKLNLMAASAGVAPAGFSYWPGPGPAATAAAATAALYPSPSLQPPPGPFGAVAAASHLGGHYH
How it was run: as §1

ETV5 = ETV5 (Homo sapiens, UniProt P41161 1-510); conditions: protein: recombinant; tags: N-terminal GST; dsDNA, one strand shown
Chain of ETV5 (P41161 whole entry): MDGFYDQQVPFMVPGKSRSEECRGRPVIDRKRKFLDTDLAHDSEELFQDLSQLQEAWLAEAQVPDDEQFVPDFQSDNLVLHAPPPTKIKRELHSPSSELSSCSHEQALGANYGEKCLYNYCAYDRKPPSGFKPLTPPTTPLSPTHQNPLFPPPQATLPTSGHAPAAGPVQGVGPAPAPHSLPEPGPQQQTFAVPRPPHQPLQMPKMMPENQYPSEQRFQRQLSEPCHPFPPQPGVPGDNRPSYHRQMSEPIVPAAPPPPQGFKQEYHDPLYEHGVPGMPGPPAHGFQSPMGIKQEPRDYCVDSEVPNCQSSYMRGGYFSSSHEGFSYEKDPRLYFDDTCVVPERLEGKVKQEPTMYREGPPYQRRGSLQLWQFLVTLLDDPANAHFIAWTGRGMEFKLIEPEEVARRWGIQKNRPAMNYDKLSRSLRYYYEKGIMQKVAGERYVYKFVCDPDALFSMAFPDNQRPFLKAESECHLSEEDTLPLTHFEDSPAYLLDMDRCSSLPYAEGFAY
How it was run: as §1

HSF1 = HSF1 (Homo sapiens, UniProt Q00613 1-529); conditions: protein: recombinant; tags: N-terminal GST; chain copies: 3; dsDNA, one strand shown
Chain of HSF1 (Q00613 whole entry): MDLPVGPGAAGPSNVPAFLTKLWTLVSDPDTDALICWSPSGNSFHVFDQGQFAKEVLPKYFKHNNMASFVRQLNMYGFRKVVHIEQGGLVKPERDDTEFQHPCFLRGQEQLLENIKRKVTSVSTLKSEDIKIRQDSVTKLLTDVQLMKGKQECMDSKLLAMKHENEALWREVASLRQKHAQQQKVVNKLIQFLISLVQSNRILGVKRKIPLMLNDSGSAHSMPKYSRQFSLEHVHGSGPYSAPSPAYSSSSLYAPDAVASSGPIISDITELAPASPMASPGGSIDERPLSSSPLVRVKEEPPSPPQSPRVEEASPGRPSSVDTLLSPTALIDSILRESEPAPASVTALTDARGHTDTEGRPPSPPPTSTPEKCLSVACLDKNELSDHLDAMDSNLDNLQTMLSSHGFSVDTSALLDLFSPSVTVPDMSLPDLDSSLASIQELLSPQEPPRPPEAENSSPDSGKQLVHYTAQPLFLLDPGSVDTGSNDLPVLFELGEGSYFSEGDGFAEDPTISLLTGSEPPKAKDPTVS
How it was run: as §1

SPIC = target: T7, SPIC (Homo sapiens, UniProt Q8N5J4 1-248); conditions: protein: recombinant; tags: N-terminal GST; dsDNA, one strand shown
T7 sequence: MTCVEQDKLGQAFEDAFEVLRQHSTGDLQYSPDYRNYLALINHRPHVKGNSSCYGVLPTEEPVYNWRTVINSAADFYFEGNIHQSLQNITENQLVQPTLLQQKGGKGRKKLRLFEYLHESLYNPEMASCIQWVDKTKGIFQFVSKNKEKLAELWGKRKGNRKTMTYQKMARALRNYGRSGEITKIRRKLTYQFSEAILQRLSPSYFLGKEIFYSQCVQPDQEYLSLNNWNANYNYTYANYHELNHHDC
How it was run: as §1

ELF4 = ELF4 (Homo sapiens, UniProt Q99607 1-663); conditions: protein: recombinant; tags: N-terminal GST; dsDNA, one strand shown
Chain of ELF4 (Q99607 whole entry): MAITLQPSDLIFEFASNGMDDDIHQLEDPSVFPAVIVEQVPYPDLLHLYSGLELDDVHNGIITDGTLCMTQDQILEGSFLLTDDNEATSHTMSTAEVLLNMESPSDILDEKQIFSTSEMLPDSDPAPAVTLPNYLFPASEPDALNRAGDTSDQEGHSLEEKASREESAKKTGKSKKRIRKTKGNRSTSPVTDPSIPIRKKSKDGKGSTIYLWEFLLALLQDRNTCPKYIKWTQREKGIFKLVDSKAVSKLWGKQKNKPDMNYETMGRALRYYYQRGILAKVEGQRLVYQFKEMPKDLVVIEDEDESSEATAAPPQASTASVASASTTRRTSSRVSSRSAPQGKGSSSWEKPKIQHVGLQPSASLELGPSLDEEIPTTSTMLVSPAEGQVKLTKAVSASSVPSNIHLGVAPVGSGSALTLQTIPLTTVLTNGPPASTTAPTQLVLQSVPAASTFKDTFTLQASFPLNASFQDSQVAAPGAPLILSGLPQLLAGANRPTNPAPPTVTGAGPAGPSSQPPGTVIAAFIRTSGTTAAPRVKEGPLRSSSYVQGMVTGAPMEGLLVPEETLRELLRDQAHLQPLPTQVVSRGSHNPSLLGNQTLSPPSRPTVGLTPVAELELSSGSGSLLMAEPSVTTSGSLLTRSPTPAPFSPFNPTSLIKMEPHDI
How it was run: as §1

ELK4 = target: T8, ELK4 (Homo sapiens, UniProt P28324-2 1-405); conditions: protein: recombinant; tags: N-terminal GST; dsDNA, one strand shown
T8 sequence: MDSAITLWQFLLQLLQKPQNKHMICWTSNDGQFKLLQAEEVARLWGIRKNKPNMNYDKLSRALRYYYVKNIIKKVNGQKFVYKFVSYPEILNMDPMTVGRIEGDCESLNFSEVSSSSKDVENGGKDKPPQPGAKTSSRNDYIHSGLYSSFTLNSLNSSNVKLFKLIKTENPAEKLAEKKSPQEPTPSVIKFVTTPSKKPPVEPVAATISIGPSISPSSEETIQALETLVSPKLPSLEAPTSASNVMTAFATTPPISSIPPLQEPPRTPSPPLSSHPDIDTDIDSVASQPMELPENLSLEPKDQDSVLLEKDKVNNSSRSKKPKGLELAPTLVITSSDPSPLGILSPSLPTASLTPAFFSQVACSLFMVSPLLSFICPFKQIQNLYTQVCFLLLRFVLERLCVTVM
How it was run: as §1

ETV2 = target: T9, ETV2 (Homo sapiens, UniProt O00321 1-342); conditions: protein: recombinant; tags: N-terminal GST; dsDNA, one strand shown
T9 sequence: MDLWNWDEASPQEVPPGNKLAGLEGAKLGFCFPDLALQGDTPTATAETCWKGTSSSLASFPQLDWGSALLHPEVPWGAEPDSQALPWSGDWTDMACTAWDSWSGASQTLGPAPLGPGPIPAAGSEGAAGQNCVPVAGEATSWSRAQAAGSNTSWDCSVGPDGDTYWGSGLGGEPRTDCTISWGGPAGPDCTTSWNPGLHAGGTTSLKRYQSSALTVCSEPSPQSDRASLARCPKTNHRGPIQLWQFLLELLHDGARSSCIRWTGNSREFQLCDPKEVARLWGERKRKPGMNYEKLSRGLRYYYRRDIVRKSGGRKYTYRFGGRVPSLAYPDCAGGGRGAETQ
How it was run: as §1

CRX = CRX (Homo sapiens, UniProt O43186 1-299); conditions: protein: recombinant; tags: N-terminal GST; dsDNA, one strand shown
Chain of CRX (O43186 whole entry): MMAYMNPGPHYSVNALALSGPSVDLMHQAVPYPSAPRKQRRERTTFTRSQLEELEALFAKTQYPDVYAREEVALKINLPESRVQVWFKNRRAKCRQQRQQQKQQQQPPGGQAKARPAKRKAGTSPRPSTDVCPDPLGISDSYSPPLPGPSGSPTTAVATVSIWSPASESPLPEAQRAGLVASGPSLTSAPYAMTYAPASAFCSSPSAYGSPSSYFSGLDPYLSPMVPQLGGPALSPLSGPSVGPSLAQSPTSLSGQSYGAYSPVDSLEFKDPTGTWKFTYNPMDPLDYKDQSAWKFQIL
How it was run: as §1

ETV1 = ETV1 (Homo sapiens, UniProt P50549 1-477); conditions: protein: recombinant; tags: N-terminal GST; dsDNA, one strand shown
Chain of ETV1 (P50549 whole entry): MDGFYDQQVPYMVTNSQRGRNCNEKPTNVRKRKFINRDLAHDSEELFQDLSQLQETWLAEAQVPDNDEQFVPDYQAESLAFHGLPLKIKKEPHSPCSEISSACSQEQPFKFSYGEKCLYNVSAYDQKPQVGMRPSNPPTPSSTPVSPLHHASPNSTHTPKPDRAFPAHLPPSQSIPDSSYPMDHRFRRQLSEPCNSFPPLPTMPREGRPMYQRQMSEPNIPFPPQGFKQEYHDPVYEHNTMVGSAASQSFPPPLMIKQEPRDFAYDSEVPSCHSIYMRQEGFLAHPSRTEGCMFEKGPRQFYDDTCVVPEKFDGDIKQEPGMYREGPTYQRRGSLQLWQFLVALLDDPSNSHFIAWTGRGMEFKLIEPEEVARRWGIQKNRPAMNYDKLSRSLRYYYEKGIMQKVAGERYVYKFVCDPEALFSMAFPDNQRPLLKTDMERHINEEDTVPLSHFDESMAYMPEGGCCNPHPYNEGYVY
How it was run: as §1

In the case of TATTAG, the binding signal (FLI1) is reported as 1.05 fold enrichment (6-mer frequency, TF over GST control), the binding signal (ELK1) is reported as 1.03 fold enrichment (6-mer frequency, TF over GST control) and the binding signal (ERG) is reported as 1.07 fold enrichment (6-mer frequency, TF over GST control). For the same sequence, the binding signal (EHF) was 1.02 fold enrichment (6-mer frequency, TF over GST control), the binding signal (SPI1) was 1.09 fold enrichment (6-mer frequency, TF over GST control) and the binding signal (ELK3) was 1.18 fold enrichment (6-mer frequency, TF over GST control). The binding signal (FEV) was 1.02 fold enrichment (6-mer frequency, TF over GST control), the binding signal (ETV5) was 1.04 fold enrichment (6-mer frequency, TF over GST control) and the binding signal (HSF1) was 1.42 fold enrichment (6-mer frequency, TF over GST control). For the same sequence, the binding signal (SPIC) was 1.13 fold enrichment (6-mer frequency, TF over GST control), the binding signal (ELF4) was 1.05 fold enrichment (6-mer frequency, TF over GST control) and the binding signal (ELK4) was 1.04 fold enrichment (6-mer frequency, TF over GST control). For the same sequence, the binding signal (ETV2) was 1.23 fold enrichment (6-mer frequency, TF over GST control), the binding signal (CRX) was 1.94 fold enrichment (6-mer frequency, TF over GST control) and the binding signal (ETV1) was 1.12 fold enrichment (6-mer frequency, TF over GST control).
